High-throughput results deposited in PubChem BioAssay by several laboratories.
This is a sample that favours compounds with a hit; in the whole collection about 27% have one here.
Cav3 T inh – blocks human Cav3.2 T-type calcium channel. O95180. Cav3.2-expressing cells, Fluo-4 calcium fluorescence FDSS; hits give low values. B-score at 10 µM. 100,000 tested, 4% active. AID 449739;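 active = single-dose well whose peak fluorescence ratio is a statistical outlier from its plate by either plate-standardised score or position-corrected B-score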
CYP2C9 inhib – human CYP2C9 inhibition; CYP2C9 Supersomes, luciferin-H conversion, luminescence; inhibition, % at 5 µM; 96,000 tested, 20% active; AID 777;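 active = blocking of liver enzyme CYP2C9 beyond about 50% at 5 µM, limit read from the data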
CYP2C9 act – increases human cytochrome P450 2C9 activity. recombinant CYP2C9, luciferin-H conversion, luminescence; hits give high values; factor 1 = untreated enzyme, 0 = blocked. activation factor at 5 µM. 96,000 tested, 1.4% active;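 active = activation factor of 2 or more for CYP2C9 at a 5 µM dose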
CYP2C19 act – cytochrome P450 2C19 (human) activation. 96,000 tested, under 10 active. activation factor at 5 µM. AID 1025. P33261. recombinant CYP2C19, luciferin-H EGE luminescence; hits give high values; 0 = fully inhibited enzyme, 1 = untreated enzyme;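 active = activation factor of at least 2 at 5 µM in the primary screen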
Target sequence (P33261 whole entry, looked up): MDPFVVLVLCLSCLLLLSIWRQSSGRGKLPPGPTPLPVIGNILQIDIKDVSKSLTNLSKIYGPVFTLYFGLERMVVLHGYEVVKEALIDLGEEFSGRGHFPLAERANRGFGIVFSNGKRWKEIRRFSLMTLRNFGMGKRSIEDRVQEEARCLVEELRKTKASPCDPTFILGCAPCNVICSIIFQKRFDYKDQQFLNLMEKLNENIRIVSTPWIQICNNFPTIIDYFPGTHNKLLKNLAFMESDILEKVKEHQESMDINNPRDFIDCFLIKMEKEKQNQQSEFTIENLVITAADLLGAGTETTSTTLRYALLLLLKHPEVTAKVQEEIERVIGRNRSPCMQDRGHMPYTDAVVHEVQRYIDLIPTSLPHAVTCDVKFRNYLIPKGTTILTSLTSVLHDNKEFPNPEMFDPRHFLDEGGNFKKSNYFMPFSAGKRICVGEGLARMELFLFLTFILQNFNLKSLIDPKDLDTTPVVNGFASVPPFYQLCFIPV
CYP2C19 inh – inhibitors of human CYP2C19; P33261; CYP2C19 Supersomes, luciferin-H EGE luminescence, 30 min; inhibition, % at 5 µM; 96,000 tested, 21% active; AID 778;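 active = CYP2C19 inhibition above a set limit at 5 µM in the primary screen, cut at about 50% in these data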
Large screens that a line does not name were inactive.

Cc1cc2c(cc(C(=O)N3CCC(C(=O)N4CCCC4)CC3)n2Cc2c(F)cccc2Cl)o1	CYP2C9 inhib 78.2, CYP2C19 inh 96.1
CCO[C@@H]1OC(C(=O)NCc2ccccc2)=C[C@H](C2CCCCC2)[C@H]1CCCO	none (no result: CYP2C9 inhib, CYP2C9 act, CYP2C19 act, CYP2C19 inh)
COc1ccc(C2CC(=O)c3c(C)nc(N4CCN(c5ccccc5)CC4)nc3C2)cc1 (centres undefined)	none
CCc1nc2c(n1O)CCc1nonc1-2	none
Cc1ccc(S(=O)(=O)NC(CC(=O)N2CCc3ccccc32)c2ccco2)cc1 (centres undefined)	none (no result: Cav3 T inh)
CN=c1scc(C)n1/N=C/c1ccc(O)c(O)c1O	none
O=C(CSc1nc2ccc(Cl)cc2[nH]1)c1ccc2c(c1)OCO2	CYP2C9 inhib 65.9
Cc1cccc(C)c1OCC(=O)N/N=C/c1cc2c(cc1[N+](=O)[O-])OCO2	none
COc1ccc(NC(=O)CCCn2c(=O)[nH]c3ccccc3c2=O)cc1	CYP2C9 inhib 89, CYP2C19 inh 53
CC(=O)c1c(O)c(C)c(-c2ccccc2)n(-c2ccccc2)c1=O	Cav3 T inh -3.6
COc1cccc(-c2cc(=O)c3cc(NC(=O)c4ccc(N(C)C)cc4)ccc3[nH]2)c1	none (no result: CYP2C9 inhib, CYP2C9 act, CYP2C19 act, CYP2C19 inh)
CCOC(=O)C1=C(C)N(CCCC(=O)O)C(=O)NC1c1ccc2ccccc2c1 (centres undefined)	none (no result: CYP2C9 inhib, CYP2C9 act, CYP2C19 act, CYP2C19 inh)
CCC(C)S(=O)(=O)c1snnc1C (centres undefined)	none
Cc1csc2ncc(C(=O)N3CCCc4ccccc43)c(=O)n12	none
CCOc1ccc(N=C(NC#N)SCC)cc1	none (no result: CYP2C9 inhib, CYP2C9 act, CYP2C19 act, CYP2C19 inh)
O=C(CCN1CCc2ccccc2CC1)c1ccc2c(c1)OCCO2	CYP2C9 inhib 71.1, CYP2C19 inh 55.0
Clc1ccc(Cn2ncc3c(N4CCCC4)ncnc32)cc1	none
C=CCn1c(SC(C)C(=O)NCCC2=CCCCC2)nc2ccccc2c1=O (centres undefined)	Cav3 T inh -6.1, CYP2C9 inhib 56
CC1CC(=O)C2=C(C1)Nc1ccccc1N=C2 (centres undefined)	none
CCOc1ccccc1N(CC(=O)OC)S(=O)(=O)c1ccccc1	CYP2C9 inhib 70.9, CYP2C19 inh 50.7
C=C1CCN([C@@H](CC(C)C)C(=O)N2CCOCC2)S(=O)(=O)c2ccccc21	none (no result: CYP2C9 inhib, CYP2C9 act, CYP2C19 act, CYP2C19 inh)
O=C(c1ccc(Cl)c(F)c1F)N1CCOCC1	none
Brc1ccc(Oc2nnnn2-c2ccccc2)cc1	CYP2C9 inhib 81.0, CYP2C19 inh 100.3
O=C(C1CCN(S(=O)(=O)c2cccc3nsnc23)CC1)N1CCc2ccccc21	CYP2C19 inh 50.7
COc1nc(C)nc(Cl)c1NC1=NCCN1	none (no result: CYP2C9 inhib, CYP2C9 act, CYP2C19 act, CYP2C19 inh)
CCCCn1c(CCNC(=O)c2cccs2)nc2ccccc21	CYP2C19 inh 63 (no result: Cav3 T inh)
CCOC(=O)c1nn(-c2ccccc2)c(C)c1C(C)=O	CYP2C19 inh 99.9
O=C(OCCN1C(=O)c2ccccc2C1=O)C1CCN(S(=O)(=O)c2cccs2)CC1	CYP2C9 inhib 97, CYP2C19 inh 86
CCOC(=O)N1CCN(c2nc(-c3ccc(F)cc3)cs2)CC1	none
Cc1cc(C)c(NC(=O)c2ccc(CN3CCc4ccccc4C3)cc2)c(C)c1	Cav3 T inh -4.3
Cc1cc(C)c(C)c(S(=O)(=O)NCC(=O)Nc2sc3c(c2C(N)=O)CCCC3)c1C	none
CCOC(=O)C(=O)/C(=C\N(C)C)c1onc(-c2ccccc2Cl)c1C(=O)OC	CYP2C9 inhib 67 (no result: Cav3 T inh)
FC(F)(F)c1nc2ccccc2nc1N/N=C\c1ccccc1	none (no result: Cav3 T inh)
O=C(NCCO)c1ccc2[nH]c3c(c2c1)CCCC3	CYP2C19 inh 83
O=C(NC12CC3CC(CC(C3)C1)C2)N1CCC(O)(c2ccc3c(c2)OCO3)CC1	none
CCCCC(CC)C(=O)NCCCN1CCN(CCCNC(=O)C(CC)CCCC)CC1 (centres undefined)	Cav3 T inh -7.3
CCOc1ccc(C2N(c3ccc(Cl)cc3)C(=O)C3CCCN32)cc1OC (centres undefined)	CYP2C19 inh 65.1
Cc1ccc(CCNC(=O)C2CCC(CNc3c(N4CCC(C)CC4)c(=O)c3=O)CC2)cc1 (centres undefined)	none (no result: CYP2C9 inhib, CYP2C9 act, CYP2C19 act, CYP2C19 inh)
Cc1ccc(S(=O)(=O)N2CCSC2)cc1C	CYP2C9 act 2.3
CCOC(=O)c1sc(NC(=O)CSc2nc3c(cc2C#N)CCCCCC3)c(C#N)c1C	CYP2C9 inhib 68
CC1=CC(C)C(/C=N/n2cnnc2)C(C)C1 (centres undefined)	none (no result: CYP2C9 inhib, CYP2C9 act, CYP2C19 act, CYP2C19 inh)
c1ccc(-c2noc(C34CC5CC(CC(C5)C3)C4)n2)nc1	none
Cc1cccc(C(CC(=O)N2CCCC2)c2ccccc2)c1O (centres undefined)	CYP2C9 inhib 73, CYP2C19 inh 84
Cc1ccc(C)c(C(=O)NCCN(C)C)c1	none
O=C(CN(CCc1ccccc1)C(=O)CNS(=O)(=O)c1ccc(F)cc1)NCc1ccco1	CYP2C19 inh 72.8
c1ccc(-c2nn3c(Cn4cnc5ccccc54)nnc3s2)cc1	CYP2C19 inh 78.8
O=C(NCc1ccco1)c1ccc(Br)c(S(=O)(=O)N2CCCCC2)c1	none
Cc1cccc(CN2[C@@H](CC(C)C)COCCS2(=O)=O)c1	none (no result: CYP2C9 inhib, CYP2C9 act, CYP2C19 act, CYP2C19 inh)
CCOC(=O)c1[nH]c2ccc(OCC)cc2c1NC(=O)CN1CCCC(C)C1 (centres undefined)	CYP2C9 inhib 60, CYP2C19 inh 78
CC(C)CC(=O)NCCCN1CCN(CCCNC(=O)CC(C)C)CC1	none (no result: CYP2C9 inhib, CYP2C9 act, CYP2C19 act, CYP2C19 inh)
OC(c1ccc(Cl)cc1)C(O)c1nc2ccccc2[nH]1 (centres undefined)	CYP2C19 inh 77
CCOC(=O)N1CCN(CC(O)c2ccc3cc[nH]c3c2)CC1 (centres undefined)	CYP2C19 inh 95.6
O=C(O)C1C2C=CC(C2)C1C(=O)Nc1nccs1 (centres undefined)	none
Cc1ccc(OCC(=O)N2N=C(C(F)(F)F)CC2(O)C(C)(C)C)cc1C (centres undefined)	Cav3 T inh -7.34
COC(=O)c1cccc(NC(=O)C2COc3ccccc3O2)c1 (centres undefined)	CYP2C9 inhib 60, CYP2C19 inh 67
CCOc1ccc(C2C(C(=O)Nc3ccc(F)cc3)=C(C)Nc3nc(CCCO)nn32)cc1 (centres undefined)	CYP2C9 inhib 62
Cc1nc2c(cnn2-c2ccc(Cl)cc2)c(=O)n1-c1ccc(N2CCC(C)CC2)cc1	none (no result: Cav3 T inh)
CCn1c(C)nc2cc(-c3nc4n(n3)Cc3ccccc3-4)ccc21	CYP2C19 inh 84
Cc1ccc2c(c1)N(CC(=O)NC1CCCc3ccccc31)C(=O)CO2 (centres undefined)	none
CCn1c(NCc2cc(OC)ccc2OC)nc2ccccc21	CYP2C9 inhib 58, CYP2C19 inh 78
Cc1ccccc1N(CC(=O)NC1CCCC1)C(=O)CS(=O)CC(=O)Nc1ccc2c(c1)OCO2 (centres undefined)	CYP2C9 inhib 90
COc1cccc(NC(=O)c2ccn(C)n2)c1	none (no result: CYP2C9 inhib, CYP2C9 act, CYP2C19 act, CYP2C19 inh)
